Laboratory results published in the antibiotic and cytotoxicity screens of Wong et al. (2023).
Hit rate of the full screen: of about 39,000 compounds, about 3,300 (8.5%) were called active. Many of the other results were omitted from the sample, so actives are more common in it than they were.

These molecules were tested on HepG2 (assay: cytotoxicity call (relative viability < 0.9)). Settings: 10 µM.

| Compound | cytotoxicity call |
| --- | --- |
| COc1ccc(NC(=O)Nc2ccc3c(c2)C(=O)N([C@@H](C)CO)C[C@H](C)[C@H](CN(C)Cc2ccc4c(c2)OCO4)OCCCC[C@H](C)O3)cc1 | inactive |
| C[C@@H]1CN([C@H](C)CO)C(=O)c2cc(NS(=O)(=O)c3cn(C)cn3)ccc2O[C@H]1CN(C)Cc1ccc(C(=O)O)cc1 | inactive |
| O=C(C[C@@H]1CC[C@H]2[C@@H](COC[C@@H](O)CN2C(=O)c2ccccc2F)O1)N1CCN(c2ccccc2)CC1 | inactive |
| C[C@@H]1CN([C@H](C)CO)C(=O)c2cc(NS(=O)(=O)c3ccccc3)ccc2O[C@@H](C)CCCCO[C@@H]1CN(C)Cc1ccc2c(c1)OCO2 | active |
| C[C@H](CO)N1C[C@H](C)[C@@H](CN(C)Cc2ccc(C(F)(F)F)cc2)OCCCC[C@H](C)Oc2ccc(NC(=O)Nc3ccc(C(F)(F)F)cc3)cc2C1=O | inactive |
| C[C@@H]1CN([C@H](C)CO)C(=O)c2cc(NC(=O)c3ccccc3)ccc2O[C@@H](C)CCCCO[C@@H]1CN(C)C(=O)Nc1cccc2ccccc12 | inactive |
| Cc1cc(O)c(C=O)c2c1C(=O)Oc1c(COC(=O)C=CC(=O)O)c(O)c(C(=O)O)c(C)c1O2 | inactive |
| COc1ccccc1C#Cc1cnc2c(c1)C(=O)N([C@@H](C)CO)C[C@@H](C)[C@@H](CN(C)S(=O)(=O)c1cn(C)cn1)O2 | inactive |
| CCOC(=O)c1cc2c(c(-c3cccc(C#CCN(C)C)c3)n1)[C@@H](CCO[Si](C)(C)C(C)(C)C)N([S@](=O)C(C)(C)C)C2 | active |
| Cc1ccc(S(=O)(=O)Nc2ccc3c(c2)C(=O)N([C@H](C)CO)C[C@H](C)[C@H](CN(C)Cc2ccc(C(F)(F)F)cc2)O3)cc1 | active |
| C=CCOC(=O)[C@@H]1[C@H]2C(=O)O[C@H](c3ccccc3)[C@H](c3ccccc3)N2[C@H](c2ccc(OCCOC(=O)[C@@H]3C[C@@H]4C(=O)N[C@@H](CC(C)C)C(=O)N4[C@@H]3c3ccc(O)cc3)cc2)[C@@]12C(=O)Nc1ccc(I)cc12 | inactive |
| C[C@@H]1CCCCO[C@H](CN(C)Cc2ccc(C(F)(F)F)cc2)[C@@H](C)CN([C@H](C)CO)C(=O)c2cc(NC(=O)Nc3ccc(C(F)(F)F)cc3)ccc2O1 | active |
| Cc1ccc(S(=O)(=O)N(C)C[C@@H]2OCCCC[C@H](C)Oc3ccc(NS(=O)(=O)c4ccc(F)cc4)cc3C(=O)N([C@@H](C)CO)C[C@@H]2C)cc1 | active |
| CC(C)NC(=O)Nc1cccc2c1O[C@@H](CN(C)C(=O)NC1CCCCC1)[C@@H](C)CN([C@H](C)CO)C2=O | inactive |
| C[C@@H]1CCCCO[C@@H](CN(C)Cc2ccc(C(=O)Nc3ccccc3N)cc2)[C@H](C)CN([C@H](C)CO)C(=O)c2cc(N(C)C)ccc2O1 | active |
| C[C@@H]1CN([C@@H](C)CO)C(=O)c2cc(NS(=O)(=O)c3ccccc3)ccc2O[C@@H]1CN(C)Cc1ccc(-c2ccccc2)cc1 | active |
| C[C@H](N[P@@](=O)(OC[C@H]1O[C@@H](n2ccc(N)nc2=O)C(F)(F)[C@@H]1O)Oc1ccccc1)C(=O)OCc1ccccc1 | inactive |
| CCN1CCN(C2=C(NS(=O)(=O)c3ccc(Br)s3)C(=O)c3ccccc3C2=O)CC1 | active |
| C[C@@H]1CN([C@H](C)CO)C(=O)c2cc(NC(=O)C3CCCCC3)ccc2O[C@@H](C)CCCCO[C@H]1CN(C)C(=O)c1ccncc1 | inactive |
| COc1ccc(NC(=O)Nc2ccc3c(c2)C(=O)N([C@H](C)CO)C[C@H](C)[C@@H](CN(C)Cc2ccccc2)OCCCC[C@H](C)O3)cc1 | inactive |
| CCCc1ncc(C[n+]2ccccc2C)c(N)n1.[Cl-] | inactive |
| COc1ccc(NC(=O)N(C)C[C@H]2Oc3c(NC(=O)C4CCOCC4)cccc3C(=O)N([C@@H](C)CO)C[C@@H]2C)cc1 | inactive |
| COc1ccc(-c2coc3c(O)c(O)c(OC)cc3c2=O)cc1 | active |
| O=C(C1=C[C@H](c2coc3ccccc3c2=O)C[C@H](OCc2ccc(CO)cc2)O1)N1CCCCCCC1 | inactive |
| N#Cc1cccc(NCCN2CCNC2=O)n1 | inactive |
| C[C@@H]1CN([C@H](C)CO)C(=O)c2cc(NS(=O)(=O)c3ccc(Cl)cc3)ccc2O[C@H]1CN(C)C(=O)Nc1ccc(C(F)(F)F)cc1 | inactive |

| Compound | cytotoxicity call |
| --- | --- |
| C[C@H](CO)N1C[C@H](C)[C@H](CN(C)S(=O)(=O)c2ccc(Cl)cc2)Oc2c(NC(=O)c3ccc(-c4nccs4)cc3)cccc2C1=O | active |
| C[C@H](CO)N1C[C@H](C)[C@H](CN(C)CC2CCCCC2)OCCCC[C@H](C)Oc2ccc(NC(=O)Nc3cccc4ccccc34)cc2C1=O | active |
| Cc1ccc(S(=O)(=O)Nc2ccc3c(c2)C(=O)N([C@@H](C)CO)C[C@@H](C)[C@H](CN(C)Cc2ccc4c(c2)OCO4)OCCCC[C@H](C)O3)cc1 | inactive |
| COc1cccc(S(=O)(=O)N(C)C[C@@H]2Oc3ncc(C#CCC(C)C)cc3C(=O)N([C@@H](C)CO)C[C@@H]2C)c1 | inactive |
| C[C@H]1CN([C@@H](C)CO)C(=O)c2cccc(NS(=O)(=O)c3ccc(F)cc3)c2O[C@H]1CN(C)Cc1ccc(-c2ccccc2)cc1 | inactive |
| C[C@H](CO)N1C[C@H](C)[C@@H](CN(C)S(=O)(=O)c2ccc(Cl)cc2)OCCCC[C@H](C)Oc2ccc(NS(=O)(=O)c3ccc(F)cc3)cc2C1=O | inactive |
| Cc1noc(C)c1S(=O)(=O)N(C)C[C@H]1Oc2ccc(NC(=O)NC(C)C)cc2CC(=O)N([C@@H](C)CO)C[C@@H]1C | inactive |
| C[C@@H]1CN([C@H](C)CO)C(=O)c2cc(C#CC3CCCCC3)cnc2O[C@H]1CN(C)C(=O)c1ccncc1 | inactive |
| Cc1ccccc1OCC(O)CO (stereo not drawn) | active |
| C[C@H](CO)N1C[C@H](C)[C@@H](CN(C)S(=O)(=O)c2ccc(Cl)cc2)Oc2ccc(NC(=O)C3CC3)cc2C1=O | inactive |
| CC(C)CC#Cc1ccc2c(c1)O[C@H](CN(C)S(=O)(=O)c1cccc(F)c1)[C@H](C)CN([C@@H](C)CO)S2(=O)=O | active |
| Cc1ccc(S(=O)(=O)N(C)C[C@@H]2Oc3ccc(NC(=O)CCN4CCOCC4)cc3C(=O)N([C@H](C)CO)C[C@@H]2C)cc1 | inactive |
| NC(Cc1c[nH]c2ccccc12)C(=O)O (stereo not drawn) | inactive |
| N[C@@H](CN1C=CC(=O)C(=O)C1)C(=O)O | inactive |
| C[C@@H]1CN([C@@H](C)CO)C(=O)c2cccc(NC(=O)c3cnccn3)c2O[C@H]1CN(C)CC1CCCCC1 | inactive |
| CNCc1ccccc1.Cl | inactive |
| COc1ccc([Si](C)(C)[C@H]2[C@H](CCO)O[C@@]3(C(=O)N(Cc4cccc(N5CCCCC5=O)c4)c4ccccc43)[C@@H]2C)cc1 | inactive |
| C[C@H](CO)N1C[C@H](C)[C@H](CN(C)S(=O)(=O)c2ccc(Cl)cc2)Oc2c(NC(=O)Nc3ccc(C(F)(F)F)cc3)cccc2C1=O | inactive |
| CN1CCN(C(=O)C[C@H]2CC[C@H]3[C@H](COc4ccc(NC(=O)c5cscn5)cc4C(=O)N3C)O2)CC1 | inactive |
| COc1cccc(NC(=O)N2C[C@@H](O)COC[C@@H]3O[C@H](CC(=O)NCCCN4CCOCC4)CC[C@H]32)c1 | inactive |
| CN(C)CC#Cc1ccc([C@H]2[C@H](CO)N3C(=O)CN(C(=O)CN(C)C)C[C@@H]23)cc1 | inactive |
| COC(=O)[C@@H](Cc1ccccc1)N[C@H](/C=C/C1CC1)[C@@H](O)CCn1cc(-c2cccc(/C=C/C(=O)NO)c2)nn1 | inactive |
| Cc1noc(C)c1NC(=O)Nc1ccc2c(c1)C(=O)N([C@H](C)CO)C[C@H](C)[C@H](CN(C)CC1CCCCC1)OCCCC[C@H](C)O2 | inactive |
| COc1ccc(NC(=O)Nc2ccc3c(c2)[C@@H]2C[C@H](CC(=O)N4CCN(C)CC4)O[C@@H](CO)[C@@H]2O3)cc1 | inactive |
| C[C@@H]1CCCCO[C@@H](CN(C)Cc2ccc(Cl)c(Cl)c2)[C@H](C)CN([C@@H](C)CO)C(=O)c2cc(NC(=O)C3CCCCC3)ccc2O1 | inactive |
| CO[C@H]1CN(C)C(=O)c2cc(NS(C)(=O)=O)ccc2OC[C@H](C)N(S(C)(=O)=O)C[C@H]1C | inactive |

| Compound | cytotoxicity call |
| --- | --- |
| CC(=O)N[C@@H](Cc1ccccc1)C(=O)NN | inactive |
| C[C@@H]1CCCCO[C@@H](CN(C)CC2CCCCC2)[C@@H](C)CN([C@@H](C)CO)C(=O)c2cc(N(C)C)ccc2O1 | inactive |
| COc1ccc(CN(C)C[C@H]2OCCCC[C@@H](C)Oc3ccc(NC(=O)NC(C)C)cc3C(=O)N([C@H](C)CO)C[C@@H]2C)cc1 | inactive |
| Cc1noc(C)c1NC(=O)Nc1ccc2c(c1)CC(=O)N([C@@H](C)CO)C[C@@H](C)[C@H](CN(C)Cc1ccc(C(F)(F)F)cc1)O2 | inactive |
| Cc1ccc(S(=O)(=O)Nc2ccc3c(c2)C(=O)N([C@@H](C)CO)C[C@@H](C)[C@H](CN(C)C(=O)c2ccccc2)OCCCC[C@H](C)O3)cc1 | inactive |
| COCC#Cc1cnc2c(c1)C(=O)N([C@H](C)CO)C[C@H](C)[C@H](CN(C)C(=O)c1cnccn1)O2 | active |
| C[C@@H]1CN([C@@H](C)CO)C(=O)c2cccc(NC(=O)Nc3ccccc3)c2O[C@H]1CN(C)Cc1ccc(Oc2ccccc2)cc1 | inactive |
| C[C@@H]1CN([C@H](C)CO)S(=O)(=O)c2ccc(-c3ccncc3)cc2O[C@H]1CN(C)S(=O)(=O)c1ccccc1F | inactive |
| Cc1c(C)n2c3c(=O)n(C)c(=O)n(C)c3nc2n1CCO | inactive |
| C[C@@H]1COC(=O)[C@@H](Cc2ccc(F)cc2)CCC=CC[C@@H](CC(=O)N[C@H](CO)Cc2ccccc2)C(=O)N1 | inactive |
| C[C@H]1CN([C@@H](C)CO)C(=O)c2cccc(NS(=O)(=O)c3cccs3)c2O[C@H]1CN(C)Cc1ccc(Oc2ccccc2)cc1 | inactive |
| C=CC[C@@H](CC(=O)N(CCO)Cc1ccccc1)C(=O)N[C@H](COC(=O)[C@@H](CC=C)Cc1ccc(F)cc1)C(C)(C)C | inactive |
| COc1ccc(CN(C)C[C@H]2OCCCC[C@H](C)Oc3ccc(NC(=O)Nc4ccc(F)cc4)cc3C(=O)N([C@H](C)CO)C[C@@H]2C)cc1 | inactive |
| C[C@@H]1CN([C@@H](C)CO)C(=O)c2cc(NC(=O)Nc3cccc4ccccc34)ccc2O[C@@H](C)CCCCO[C@@H]1CN(C)S(=O)(=O)c1cccs1 | inactive |
| C[C@@H]1CN([C@H](C)CO)C(=O)c2cc(NS(=O)(=O)c3cccs3)ccc2O[C@@H](C)CCCCO[C@@H]1CN(C)CC1CCCCC1 | inactive |
| C[C@@H]1CCCCO[C@@H](CN(C)S(C)(=O)=O)[C@@H](C)CN([C@H](C)CO)C(=O)c2cc(NS(=O)(=O)c3cccs3)ccc2O1 | inactive |
| COCC#Cc1ccc([C@H]2[C@H](CO)N3C(=O)CN(C(=O)c4ccncc4)C[C@@H]23)cc1 | inactive |
| C[C@@H]1CN([C@@H](C)CO)C(=O)c2cc(NC(=O)Cc3ccccc3)ccc2O[C@@H](C)CCCCO[C@@H]1CN(C)C(=O)NC1CCCCC1 | inactive |
| C[C@H](O)[C@H](O)[C@@H](O)[C@@H](O)/C=N/NC(=O)c1ccccn1 | inactive |
| COc1cc(/C=C/C(=O)N2CCC=CC2=O)cc(OC)c1OCCOCCOCCOCCC(=O)OC(C)(C)C | active |
| Cc1noc(C)c1NC(=O)Nc1ccc2c(c1)CC(=O)N([C@H](C)CO)C[C@H](C)[C@@H](CN(C)S(=O)(=O)c1cccs1)O2 | inactive |
| CCC(=O)N1CCC(C(=O)O)CC1 | inactive |
| COc1ccc(NC(=O)Nc2ccc3c(c2)C(=O)N([C@H](C)CO)C[C@@H](C)[C@@H](CN(C)S(=O)(=O)c2ccccc2)OCCCC[C@H](C)O3)cc1 | inactive |
| C[N+](C)(C)CCCC[C@@H]1NC(=O)[C@H]2C[C@@H](C(=O)NCCCCCCN)[C@@H](c3ccc(O)cc3)N2C1=O | inactive |
| CCOC(=O)Cc1c(C)[nH]c(=O)[nH]c1=O | inactive |
| C[C@@H]1CCCCO[C@@H](CN(C)CC2CC2)[C@@H](C)CN([C@H](C)CO)C(=O)c2cc(NC(=O)CCC(F)(F)F)ccc2O1 | inactive |
